Assay results taken from the supplement of paper PMC10849652.
About 8,800 targets were measured; listed, in parts, are those with a hit and a random draw of the rest. About 0.5% of all pairs of compound and target were hits.

Columns and labels:
Experiment in all cases: log2 fold change, soluble protein after heating vs DMSO (PISA); higher = thermal stabilisation; K562 lysate, 10 uM; active = over 0.2 and 3.5 SD of the protein, either way, in both replicates (recomputed)
erlotinib = compound: C#Cc1cccc(Nc2ncnc3cc(OCCOC)c(OCCOC)cc23)c1 [erlotinib]
In short: (§1)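 Following dounce homogenisation of K562 pellets in PBS pH 7.4 with 1 mM MgCl2, crude extract at 1 mg/mL protein was incubated for 30 min with 10 μM compound. Aliquots were then heated for 3 min over 48°C-58°C and pooled, NP-40 was added to 0.5% at 4°C, and soluble protein was recovered as the supernatant at 21,000xg for 90 min. Channel-sum-equalised TMTpro 16plex LC-MS/MS quantified this protein. Each value, from duplicates, is a log-two fold change in thermal stability relative to solvent controls.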

[1] = compound: C/C(=N\NC(=O)C1=CC(=CC=C1)S(=O)(=O)N2CCOCC2)/C3=C(C=CC(=C3)Cl)O
In short: as §1

[2] = compound: C1=CC(=CC=C1C2=NC3=C(N2)C=C(C=C3)C(=O)N)OC4=CC=C(C=C4)Cl
In short: as §1

[3] = compound: C1=CC2=C(C=CC(=C2)/C=C\3/C(=O)NC(=NCC4=CC=CS4)S3)N=C1
In short: as §1

[4] = compound: C1=CC2=NC=CN=C2C=C1/C=C/3\C(=O)NC(=O)S3
In short: as §1

[5] = compound: C1=CC=C(C=C1)C2=NC(=C(N2)C3=CC=NC=C3)C4=CC(=C(C=C4)Cl)O
In short: as §1

[6] = compound: C1=CC=C2C(=C1)C3=NNC4=CC=CC(=C43)C2=O
In short: as §1

[7] = compound: C1CCN(C1)C(=O)NC2=CC=CC(=C2)NC3=NC=C(C(=N3)NCCC4=CN=CN4)Br
In short: as §1

[8] = compound: C1CN(CCC1(CC2=CC=C(C=C2)Cl)N)C3=NC=NC4=C3C=CN4
In short: as §1

IRAK-1-4 Inhibitor I = compound: C1COCCN1CCN2C3=CC=CC=C3N=C2NC(=O)C4=CC(=CC=C4)[N+](=O)[O-] [IRAK-1-4 Inhibitor I]
In short: as §1

ibrutinib = compound: C=CC(=O)N1CCC[C@@H](n2nc(-c3ccc(Oc4ccccc4)cc3)c3c(N)ncnc32)C1 [ibrutinib]
In short: as §1

[9] = compound: CC(=O)c1cnc2ccc(-c3cc(Cl)c(O)c(Cl)c3)nc2c1N[C@H]1CC[C@H](CN(C)C)CC1
In short: as §1

ralimetinib = compound: CC(C)(C)Cn1c(N)nc2ccc(-c3[nH]c(C(C)(C)C)nc3-c3ccc(F)cc3)nc21 [ralimetinib]
In short: as §1

[10] = compound: CC(C)(O)CC(=O)NCCn1ccc2ncnc(Nc3ccc(Oc4cccc(C(F)(F)F)c4)c(Cl)c3)c21
In short: as §1

[11] = compound: CC(C)C1=C2N=C(C=C(N2N=C1)NCC3=CC=CC=C3)NCCCCCCN
In short: as §1

[12] = compound: CC1=C(C(CC(=O)N1)C2=CC=C(C=C2)C(F)(F)F)C(=O)NC3=C(C=C4C(=C3)C=NN4)F
In short: as §1

[13] = compound: CC1=C(C2=C(C=C1)C(=O)C3=CC=CC=C3N2CCCN)C
In short: as §1

[14] = compound: CC1=C(C=C(C=C1)NC(=O)C2=CC(=CC=C2)C(C)(C)C#N)NC3=CC4=C(C=C3)N=CN(C4=O)C
In short: as §1

[15] = compound: CC1=C(C=C(C=C1)NC(=O)C2=CC(=CC=C2)N(C)C)NC(=O)C3=CC=C(C=C3)O
In short: as §1

[16] = compound: CC1=CC=C(C=C1)SC2=C3C=C(SC3=CN=C2)C(=O)N
In short: as §1

Measured: log2 fold change

POLR3E (UniProt Q9NVU0)
Sequence of UniProt Q9NVU0 (Q9NVU0 whole entry, looked up): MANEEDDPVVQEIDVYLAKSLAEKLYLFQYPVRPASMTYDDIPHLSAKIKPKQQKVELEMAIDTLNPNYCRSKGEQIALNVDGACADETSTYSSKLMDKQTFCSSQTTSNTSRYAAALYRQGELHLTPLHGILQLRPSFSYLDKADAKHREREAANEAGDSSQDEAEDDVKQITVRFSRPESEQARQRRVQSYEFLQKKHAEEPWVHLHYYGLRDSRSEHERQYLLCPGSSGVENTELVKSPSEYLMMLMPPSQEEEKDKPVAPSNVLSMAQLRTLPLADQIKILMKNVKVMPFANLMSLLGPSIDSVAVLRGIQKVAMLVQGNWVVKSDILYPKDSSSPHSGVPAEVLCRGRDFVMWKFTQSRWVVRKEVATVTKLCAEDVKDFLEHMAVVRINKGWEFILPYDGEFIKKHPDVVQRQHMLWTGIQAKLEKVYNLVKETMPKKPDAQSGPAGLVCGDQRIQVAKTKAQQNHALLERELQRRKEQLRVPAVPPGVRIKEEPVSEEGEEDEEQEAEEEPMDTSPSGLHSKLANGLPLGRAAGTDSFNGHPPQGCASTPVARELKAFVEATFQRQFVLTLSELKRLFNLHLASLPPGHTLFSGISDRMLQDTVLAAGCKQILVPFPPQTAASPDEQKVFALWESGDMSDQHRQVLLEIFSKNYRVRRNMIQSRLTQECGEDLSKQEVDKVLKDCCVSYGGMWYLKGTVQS
inactive: erlotinib 0.003 | [1] 0.003 | [2] -0.007 | [3] 0.017 | [4] 0.005 | [5] 0.006 | [6] -0.001 | [7] -0.03 | [8] -0.007 | IRAK-1-4 Inhibitor I -0.016 | ibrutinib 0.02 | [9] 0.018 | ralimetinib 0.043 | [10] -0.006 | [11] 0.029 | [12] 0.025 | [13] -0.021 | [14] -0.004 | [15] 0.003 | [16] 0.007

PRMT7 (UniProt Q9NVM4)
Sequence of UniProt Q9NVM4 (Q9NVM4 whole entry, looked up): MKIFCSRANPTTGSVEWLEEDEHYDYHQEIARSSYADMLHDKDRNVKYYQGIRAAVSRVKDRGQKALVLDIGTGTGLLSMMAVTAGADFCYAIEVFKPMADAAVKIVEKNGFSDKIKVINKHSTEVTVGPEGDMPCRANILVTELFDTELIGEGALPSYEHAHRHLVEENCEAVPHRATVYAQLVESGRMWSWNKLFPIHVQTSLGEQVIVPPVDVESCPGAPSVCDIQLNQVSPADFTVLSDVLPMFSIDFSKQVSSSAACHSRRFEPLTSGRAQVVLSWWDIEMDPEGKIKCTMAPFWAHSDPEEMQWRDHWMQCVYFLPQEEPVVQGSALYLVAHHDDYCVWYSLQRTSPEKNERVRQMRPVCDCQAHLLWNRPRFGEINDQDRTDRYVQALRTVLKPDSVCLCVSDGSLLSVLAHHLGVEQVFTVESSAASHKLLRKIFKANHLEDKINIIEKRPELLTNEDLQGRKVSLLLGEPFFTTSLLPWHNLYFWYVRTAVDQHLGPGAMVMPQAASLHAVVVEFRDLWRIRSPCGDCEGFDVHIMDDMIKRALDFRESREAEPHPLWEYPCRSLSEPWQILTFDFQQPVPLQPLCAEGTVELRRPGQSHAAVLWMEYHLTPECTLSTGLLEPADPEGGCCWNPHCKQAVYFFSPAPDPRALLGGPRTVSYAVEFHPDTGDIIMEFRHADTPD
inactive: erlotinib -0.042 | [1] 0.004 | [2] 0.024 | [3] 0.038 | [4] 0.008 | [5] -0.023 | [6] -0.083 | [7] -0.033 | [8] -0.031 | IRAK-1-4 Inhibitor I -0.008 | ibrutinib 0.043 | [9] -0.016 | ralimetinib 0.042 | [10] -0.01 | [11] 0.017 | [12] 0 | [13] -0.008 | [14] 0.013 | [15] 0.031 | [16] 0.008

PUF60 (UniProt Q9UHX1)
Sequence of UniProt Q9UHX1 (Q9UHX1 whole entry, looked up): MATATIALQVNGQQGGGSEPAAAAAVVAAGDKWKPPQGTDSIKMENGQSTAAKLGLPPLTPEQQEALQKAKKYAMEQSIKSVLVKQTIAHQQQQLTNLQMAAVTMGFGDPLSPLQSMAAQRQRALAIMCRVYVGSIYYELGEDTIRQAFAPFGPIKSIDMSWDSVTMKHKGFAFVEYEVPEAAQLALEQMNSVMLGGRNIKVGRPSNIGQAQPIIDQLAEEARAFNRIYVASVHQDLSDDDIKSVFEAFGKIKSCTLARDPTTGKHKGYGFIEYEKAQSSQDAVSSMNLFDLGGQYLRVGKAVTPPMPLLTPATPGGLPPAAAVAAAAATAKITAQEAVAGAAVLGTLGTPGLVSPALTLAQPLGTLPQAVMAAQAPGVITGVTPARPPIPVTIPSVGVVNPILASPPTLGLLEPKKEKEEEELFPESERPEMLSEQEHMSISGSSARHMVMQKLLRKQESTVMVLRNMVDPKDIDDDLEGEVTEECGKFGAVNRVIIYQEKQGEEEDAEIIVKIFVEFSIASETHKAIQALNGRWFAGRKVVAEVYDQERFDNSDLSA
inactive: erlotinib 0.001 | [1] 0.003 | [2] -0.01 | [3] 0.011 | [4] -0.018 | [5] -0.018 | [6] 0.01 | [7] 0.003 | [8] 0.003 | IRAK-1-4 Inhibitor I -0.023 | ibrutinib 0.011 | [9] -0.004 | ralimetinib -0.034 | [10] 0.013 | [11] 0.018 | [12] -0.02 | [13] 0.009 | [14] -0.003 | [15] -0.001 | [16] 0.004

PIKFYVE (UniProt Q9Y2I7)
Sequence of UniProt Q9Y2I7 (Q9Y2I7 whole entry, looked up): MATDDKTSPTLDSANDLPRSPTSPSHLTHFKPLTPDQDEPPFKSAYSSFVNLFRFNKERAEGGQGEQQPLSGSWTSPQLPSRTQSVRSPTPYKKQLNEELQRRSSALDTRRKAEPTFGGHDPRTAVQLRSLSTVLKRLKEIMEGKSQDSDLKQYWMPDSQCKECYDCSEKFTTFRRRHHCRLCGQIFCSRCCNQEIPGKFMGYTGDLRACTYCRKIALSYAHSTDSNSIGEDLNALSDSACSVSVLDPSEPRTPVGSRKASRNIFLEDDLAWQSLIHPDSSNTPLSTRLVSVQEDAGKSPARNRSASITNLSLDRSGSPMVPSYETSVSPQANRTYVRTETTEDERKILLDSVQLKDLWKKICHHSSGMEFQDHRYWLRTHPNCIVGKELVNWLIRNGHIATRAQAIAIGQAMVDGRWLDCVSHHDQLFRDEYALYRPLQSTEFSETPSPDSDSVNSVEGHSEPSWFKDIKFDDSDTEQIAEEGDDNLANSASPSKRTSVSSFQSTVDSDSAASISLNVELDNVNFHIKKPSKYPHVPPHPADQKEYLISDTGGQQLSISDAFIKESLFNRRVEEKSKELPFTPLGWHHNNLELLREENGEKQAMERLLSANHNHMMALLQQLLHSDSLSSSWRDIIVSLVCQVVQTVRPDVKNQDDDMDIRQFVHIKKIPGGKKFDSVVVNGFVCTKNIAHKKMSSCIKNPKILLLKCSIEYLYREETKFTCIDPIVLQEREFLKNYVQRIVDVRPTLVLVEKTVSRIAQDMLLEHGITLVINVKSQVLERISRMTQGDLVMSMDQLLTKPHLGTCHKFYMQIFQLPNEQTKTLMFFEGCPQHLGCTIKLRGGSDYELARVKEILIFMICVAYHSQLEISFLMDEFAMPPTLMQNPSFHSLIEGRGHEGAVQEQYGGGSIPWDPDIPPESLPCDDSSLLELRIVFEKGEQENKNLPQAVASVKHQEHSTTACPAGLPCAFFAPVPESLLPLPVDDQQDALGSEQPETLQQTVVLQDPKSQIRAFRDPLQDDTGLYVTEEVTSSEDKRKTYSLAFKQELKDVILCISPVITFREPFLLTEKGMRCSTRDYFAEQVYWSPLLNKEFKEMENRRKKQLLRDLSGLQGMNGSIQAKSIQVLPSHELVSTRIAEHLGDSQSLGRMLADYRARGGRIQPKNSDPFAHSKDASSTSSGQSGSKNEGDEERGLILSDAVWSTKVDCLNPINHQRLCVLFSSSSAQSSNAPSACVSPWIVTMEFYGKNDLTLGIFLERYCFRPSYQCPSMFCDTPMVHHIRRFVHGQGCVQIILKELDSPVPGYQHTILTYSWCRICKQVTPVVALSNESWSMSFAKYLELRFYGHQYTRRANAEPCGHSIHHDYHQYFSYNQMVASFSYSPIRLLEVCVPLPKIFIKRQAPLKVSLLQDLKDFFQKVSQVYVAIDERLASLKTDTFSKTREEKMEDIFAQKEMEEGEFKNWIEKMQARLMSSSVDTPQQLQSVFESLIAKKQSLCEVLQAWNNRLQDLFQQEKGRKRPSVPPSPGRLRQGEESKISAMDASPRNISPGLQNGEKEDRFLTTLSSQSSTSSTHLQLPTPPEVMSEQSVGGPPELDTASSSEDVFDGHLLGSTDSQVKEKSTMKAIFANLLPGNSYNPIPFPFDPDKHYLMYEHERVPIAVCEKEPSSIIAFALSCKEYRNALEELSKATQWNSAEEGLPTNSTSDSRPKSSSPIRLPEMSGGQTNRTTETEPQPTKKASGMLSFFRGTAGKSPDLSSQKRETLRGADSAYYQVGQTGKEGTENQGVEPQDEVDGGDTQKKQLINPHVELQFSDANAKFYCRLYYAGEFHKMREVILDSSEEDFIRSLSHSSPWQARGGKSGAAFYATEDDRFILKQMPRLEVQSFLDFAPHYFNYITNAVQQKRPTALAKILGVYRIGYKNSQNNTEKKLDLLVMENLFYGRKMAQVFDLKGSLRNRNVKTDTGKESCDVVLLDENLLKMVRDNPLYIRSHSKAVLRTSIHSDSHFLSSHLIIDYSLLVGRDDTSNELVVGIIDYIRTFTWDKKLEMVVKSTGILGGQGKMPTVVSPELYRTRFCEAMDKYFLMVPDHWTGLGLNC
inactive: erlotinib -0.026 | [1] -0.008 | [2] -0.01 | [3] 0.005 | [4] -0.011 | [5] 0.03 | [6] -0.034 | [7] -0.039 | [8] 0.035 | IRAK-1-4 Inhibitor I -0.004 | ibrutinib 0.019 | [9] -0.012 | ralimetinib 0.011 | [10] -0.012 | [11] 0 | [12] 0.042 | [13] 0.003 | [14] -0.044 | [15] 0.016 | [16] -0.004

PRKCB isoform 2 (UniProt P05771)
active: [9] 0.548
inactive: erlotinib 0.053 | [1] -0.191 | [2] 0.07 | [3] -0.043 | [4] -0.004 | [5] -0.064 | [6] -0.12 | [7] -0.149 | [8] 0.019 | IRAK-1-4 Inhibitor I -0.02 | ibrutinib -0.017 | ralimetinib 0.02 | [10] 0 | [11] 0.013 | [12] 0.002 | [13] -0.055 | [14] 0.042 | [15] -0.009 | [16] -0.113

PIP4K2C (UniProt Q8TBX8)
Sequence of UniProt Q8TBX8 (Q8TBX8 whole entry, looked up): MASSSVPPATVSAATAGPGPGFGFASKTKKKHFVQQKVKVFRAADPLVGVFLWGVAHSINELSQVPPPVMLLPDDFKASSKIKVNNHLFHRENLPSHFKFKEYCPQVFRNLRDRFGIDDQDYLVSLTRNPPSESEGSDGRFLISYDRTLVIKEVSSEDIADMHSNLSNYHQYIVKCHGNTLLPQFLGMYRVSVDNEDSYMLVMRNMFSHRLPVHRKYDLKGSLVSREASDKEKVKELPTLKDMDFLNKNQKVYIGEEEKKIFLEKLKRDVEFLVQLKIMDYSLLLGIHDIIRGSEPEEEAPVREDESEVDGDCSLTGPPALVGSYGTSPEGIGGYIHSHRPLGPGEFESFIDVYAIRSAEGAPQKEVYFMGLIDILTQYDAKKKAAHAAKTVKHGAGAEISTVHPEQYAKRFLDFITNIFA
active: [4] 0.496
inactive: erlotinib 0.104 | [1] -0.289 | [2] 0.033 | [3] 0.004 | [5] 0.137 | [6] 0.127 | [7] 0.231 | [8] -0.055 | IRAK-1-4 Inhibitor I -0.005 | ibrutinib 0.012 | [9] 0.277 | ralimetinib 0.039 | [10] -0.055 | [11] -0.055 | [12] -0.047 | [13] -0.027 | [14] 0.03 | [15] -0.027 | [16] -0.031

POLD3 (UniProt Q15054)
inactive: erlotinib 0.015 | [1] 0.002 | [2] -0.006 | [3] -0.003 | [4] -0.048 | [5] 0.01 | [6] -0.048 | [7] -0.058 | [8] -0.012 | IRAK-1-4 Inhibitor I -0.035 | ibrutinib 0.018 | [9] 0.006 | ralimetinib -0.027 | [10] -0.004 | [11] 0.035 | [12] 0.019 | [13] -0.008 | [14] -0.022 | [15] -0.017 | [16] -0.038

PRKRA (UniProt O75569)
Sequence of UniProt O75569 (O75569 whole entry, looked up): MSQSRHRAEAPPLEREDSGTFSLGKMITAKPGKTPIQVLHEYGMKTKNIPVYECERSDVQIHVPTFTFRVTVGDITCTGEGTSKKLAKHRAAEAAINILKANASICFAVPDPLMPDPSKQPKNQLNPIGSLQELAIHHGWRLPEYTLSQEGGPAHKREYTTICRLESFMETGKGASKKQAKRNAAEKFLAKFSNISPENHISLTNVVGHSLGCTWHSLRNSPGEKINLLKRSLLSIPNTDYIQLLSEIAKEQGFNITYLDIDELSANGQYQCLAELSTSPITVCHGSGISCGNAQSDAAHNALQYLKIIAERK
inactive: erlotinib 0.016 | [1] -0.1 | [2] -0.061 | [3] -0.01 | [4] 0.08 | [5] 0.012 | [6] -0.012 | [7] -0.074 | [8] 0.018 | IRAK-1-4 Inhibitor I 0.033 | ibrutinib -0.043 | [9] -0.01 | ralimetinib 0.035 | [10] 0.011 | [11] 0.013 | [12] 0.045 | [13] -0.038 | [14] 0.002 | [15] 0.056 | [16] 0.019
